# Where “and” joins values, the source holds several entries; their conditions need not be identical. Equal values may be shown once. Records with an inconclusive call do not appear. Entries that show only a call come without a potency. Calls of active or inactive are those of the source. Unless noted, the call rests on the fitted dose curve; in most records, active means well fitted curve in the direction sought with a large enough effect; inconclusive means small, poorly fitted or top-dose-only effect, or another doubt; inactive means no such curve, though single readings can be large; an effect the other way counts as inactive or inconclusive.
# What was measured:
# [1] = Primary qHTS for inhibitors of nuclear receptor binding SET domain protein 2 (NSD2) in an RCH-ACV wild type WT cells (2C) (AID 1645877); further: nearly all actives have a fitted effect of over 70% in size; further: potency means the concentration at half of the fitted maximal effect
# [2] = NCATS anti-infectives library activity on HEK293 viability as a counter-qHTS vs the C. elegans viability qHTS (AID 1745854)
# Procedure, shortened: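 HEK293 cells, 1500 per well, exposed 24 hr at 37C in 5% CO2 to compounds in a 1:5 titration, up to 41.7 uM final. Viability read as CellTiter-Glo luminescence after 10 min at room temperature.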
# [3] = biological target: Glutathione peroxidase 1 (Homo sapiens) (UniProt P07203); experiment: Primary qHTS Assay for Inhibitors of Recombinant Selenoprotein Glutathione Peroxidase 1 (GPX1) (AID 1845191); further: nearly all actives have a fitted effect of over 65% in size; further: potency means the concentration at half of the fitted maximal effect
# Procedure, shortened: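 GR-coupled assay: compounds preincubated 30 min at room temperature with GPX1, then reaction started with CHP; final 10 nM GPX1, 1 mM GSH, 0.5 mM CHP, 0.5 mM NADPH, 100 nM GR, 0.01% BSA, pH 7.5 Tris buffer. NADPH fluorescence (340/450 nm) read at 0 and 15 min.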
# [4] = biological target: Phospholipid hydroperoxide glutathione peroxidase GPX4 (Homo sapiens) (UniProt P36969); experiment: Primary qHTS Assay for Inhibitors of Recombinant Selenoprotein Glutathione Peroxidase 4 (GPX4) (AID 1845192); conditions: outcome: dose series up to 50 µM unless noted; further: nearly all actives have a fitted effect of over 65% in size
# Procedure, shortened: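 GR-coupled assay: recombinant GPX4 preincubated 30 min with compound at room temperature; final 200 nM GPX4, 1 mM GSH, 0.5 mM cumene hydroperoxide, 0.5 mM NADPH, 100 nM GR, 0.01% BSA, pH 7.5 Tris. NADPH fluorescence (340/450 nm) read at 0 and 15 min.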
# [5] = biological target: Metallo-beta-lactamase type 2 (Klebsiella pneumoniae) (UniProt C7C422); experiment: qHTS to identify inhibitors of the New Delhi Metallo-beta-lactamase (NDM): assay validation screen against the NCATS LOPAC Collection (AID 1794843);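 further: nitrocefin turnover by NDM-1 measured as 485 nm absorbance at plateau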
# Procedure, shortened: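 Enzyme 2 nM final, 50 mM HEPES pH 7.0, 1 uM ZnSO4, 0.01% Tween20; cpds in DMSO, preincub w/ enzyme; + nitrocefin (50 uM stock); A485 at plateau; no-enzyme column as blank.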
# [6] = biological target: Rap guanine nucleotide exchange factor 3 (Homo sapiens) (UniProt O95398); experiment: Confirmatory qHTS for antagonist of cAMP-regulated guanine nucleotide exchange factor 3 (EPAC1) (AID 1645880); further: nearly all actives have a fitted effect of over 55% in size
# Procedure, shortened: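 Nucleotide exchange uses 100 nM EPAC1, 250 nM RAP1B-BODIPY-GDP and 50 uM GDP, with compounds in a concentration-titration series. After 5 min at room temperature, fluorescence (480 nm ex/540 nm em) is read every 5 min for 30 min. Data are normalized to control ATA and DMSO.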
# [7] = biological target: Rap guanine nucleotide exchange factor 3 (Homo sapiens) (UniProt O95398); experiment: Confirmatory qHTS for agonist of cAMP-regulated guanine nucleotide exchange factor 3 (EPAC1) (AID 1645881); further: nearly all actives have a fitted effect of over 75% in size; further: potency means the concentration at half of the fitted maximal effect
# [8] = biological target: Rap guanine nucleotide exchange factor 4 (Homo sapiens) (UniProt Q8WZA2); experiment: Confirmatory qHTS for agonist of cAMP-regulated guanine nucleotide exchange factor 4 (EPAC2) (AID 1645884);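 further: nucleotide exchange releases bodipy-GDP from Rap1 and this lowers its fluorescence; nearly all actives have a fitted effect of over 65% in size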
# [9] = biological target: Rap guanine nucleotide exchange factor 4 (Homo sapiens) (UniProt Q8WZA2); experiment: Confirmatory qHTS for antagonist of cAMP-regulated guanine nucleotide exchange factor 4 (EPAC2) (AID 1645885); further: nearly all actives have a fitted effect of over 25% in size; further: potency means the concentration at half of the fitted maximal effect
# [10] = biological target: Catechol O-methyltransferase (Homo sapiens) (UniProt P21964); experiment: Confirmatory Screen for Target Class Profiling of Small Molecule Inhibitors of Methyltransferases (AID 1745852; calls by dose curve); conditions: MTase-Glo luminescence, SAH detection, recombinant enzyme; measured here: COMT max response; stronger effect = lower value
# [11] = biological target: Guanidinoacetate N-methyltransferase (Homo sapiens) (UniProt Q14353); experiment: as above; conditions: MTase-Glo luminescence, SAH detection, recombinant enzyme; at 57.3 µM (top of the series)
# [12] = biological target: Nicotinamide N-methyltransferase (Homo sapiens) (UniProt P40261); experiment: as above; conditions: MTase-Glo luminescence, SAH detection, recombinant enzyme; measured here: NNMT max response; stronger effect = lower value
# [13] = biological target: Phenylethanolamine N-methyltransferase (Homo sapiens) (UniProt P11086); experiment: as above; conditions: MTase-Glo luminescence, SAH detection, recombinant enzyme; measured here: PNMT max response; stronger effect = lower value
# [14] = qHTS drug screen for cell cycle checkpoint inhibitors in PARPi-resistant BRCA-mutant ovarian cancer cell lines. (AID 1963452; calls by dose curve); conditions: PEO1/OlaR viability, CellTiter-Glo luminescence, 96 h, stronger effect = lower value
# Procedure, shortened: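 PEO1, PEO4 and PEO1/OlaR ovarian cancer cells, 600 per well, exposed 96 h at 37C to a dilution series. Viability read by CellTiter-Glo luminescence, normalized to DMSO and empty wells; activity summarized as Z-AUC.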
# [15] = measured here: PEO1 parental Z-AUC
# Sequence of Rap guanine nucleotide exchange factor 4 (Homo sapiens) (Q8WZA2 whole entry, looked up): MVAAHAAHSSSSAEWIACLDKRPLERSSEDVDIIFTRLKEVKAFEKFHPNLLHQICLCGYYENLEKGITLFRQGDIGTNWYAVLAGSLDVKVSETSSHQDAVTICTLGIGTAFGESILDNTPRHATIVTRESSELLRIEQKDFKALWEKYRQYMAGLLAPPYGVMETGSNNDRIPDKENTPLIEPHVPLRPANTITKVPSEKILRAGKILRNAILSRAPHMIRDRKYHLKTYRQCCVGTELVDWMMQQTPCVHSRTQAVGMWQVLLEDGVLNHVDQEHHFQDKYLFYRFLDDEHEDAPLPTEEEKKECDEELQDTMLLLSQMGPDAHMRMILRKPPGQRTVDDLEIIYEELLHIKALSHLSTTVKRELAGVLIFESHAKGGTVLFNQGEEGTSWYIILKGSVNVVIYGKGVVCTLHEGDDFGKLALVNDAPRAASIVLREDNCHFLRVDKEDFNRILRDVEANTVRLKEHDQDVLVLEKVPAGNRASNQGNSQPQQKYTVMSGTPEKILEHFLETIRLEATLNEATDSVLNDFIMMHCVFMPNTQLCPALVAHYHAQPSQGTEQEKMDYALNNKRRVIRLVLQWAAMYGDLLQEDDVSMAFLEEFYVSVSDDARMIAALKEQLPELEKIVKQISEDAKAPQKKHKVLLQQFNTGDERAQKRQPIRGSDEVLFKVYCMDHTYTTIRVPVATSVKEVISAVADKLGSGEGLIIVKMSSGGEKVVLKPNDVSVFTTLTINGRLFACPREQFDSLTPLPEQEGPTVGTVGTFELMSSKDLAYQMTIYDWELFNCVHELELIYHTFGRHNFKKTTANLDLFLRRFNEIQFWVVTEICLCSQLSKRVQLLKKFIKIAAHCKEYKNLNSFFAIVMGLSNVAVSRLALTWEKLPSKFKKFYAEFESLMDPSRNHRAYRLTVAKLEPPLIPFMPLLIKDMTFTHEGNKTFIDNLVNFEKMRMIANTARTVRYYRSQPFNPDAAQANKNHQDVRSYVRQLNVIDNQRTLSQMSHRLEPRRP
# Sequence of Metallo-beta-lactamase type 2 (Klebsiella pneumoniae) (C7C422 whole entry, looked up): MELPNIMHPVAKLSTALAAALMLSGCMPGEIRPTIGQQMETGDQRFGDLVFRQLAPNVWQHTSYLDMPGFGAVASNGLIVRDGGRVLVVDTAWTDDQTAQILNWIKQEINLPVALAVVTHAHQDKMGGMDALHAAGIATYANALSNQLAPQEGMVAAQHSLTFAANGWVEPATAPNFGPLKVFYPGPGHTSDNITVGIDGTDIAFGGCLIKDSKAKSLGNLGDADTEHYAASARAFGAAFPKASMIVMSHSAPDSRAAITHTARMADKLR
# Sequence of Phospholipid hydroperoxide glutathione peroxidase GPX4 (Homo sapiens) (P36969 whole entry, looked up): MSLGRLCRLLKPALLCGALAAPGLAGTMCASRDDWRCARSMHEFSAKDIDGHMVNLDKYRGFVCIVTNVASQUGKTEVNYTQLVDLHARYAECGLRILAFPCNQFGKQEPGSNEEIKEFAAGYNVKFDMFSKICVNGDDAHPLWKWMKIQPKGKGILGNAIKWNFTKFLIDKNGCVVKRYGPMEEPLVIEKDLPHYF
# Sequence of Rap guanine nucleotide exchange factor 3 (Homo sapiens) (O95398 whole entry, looked up): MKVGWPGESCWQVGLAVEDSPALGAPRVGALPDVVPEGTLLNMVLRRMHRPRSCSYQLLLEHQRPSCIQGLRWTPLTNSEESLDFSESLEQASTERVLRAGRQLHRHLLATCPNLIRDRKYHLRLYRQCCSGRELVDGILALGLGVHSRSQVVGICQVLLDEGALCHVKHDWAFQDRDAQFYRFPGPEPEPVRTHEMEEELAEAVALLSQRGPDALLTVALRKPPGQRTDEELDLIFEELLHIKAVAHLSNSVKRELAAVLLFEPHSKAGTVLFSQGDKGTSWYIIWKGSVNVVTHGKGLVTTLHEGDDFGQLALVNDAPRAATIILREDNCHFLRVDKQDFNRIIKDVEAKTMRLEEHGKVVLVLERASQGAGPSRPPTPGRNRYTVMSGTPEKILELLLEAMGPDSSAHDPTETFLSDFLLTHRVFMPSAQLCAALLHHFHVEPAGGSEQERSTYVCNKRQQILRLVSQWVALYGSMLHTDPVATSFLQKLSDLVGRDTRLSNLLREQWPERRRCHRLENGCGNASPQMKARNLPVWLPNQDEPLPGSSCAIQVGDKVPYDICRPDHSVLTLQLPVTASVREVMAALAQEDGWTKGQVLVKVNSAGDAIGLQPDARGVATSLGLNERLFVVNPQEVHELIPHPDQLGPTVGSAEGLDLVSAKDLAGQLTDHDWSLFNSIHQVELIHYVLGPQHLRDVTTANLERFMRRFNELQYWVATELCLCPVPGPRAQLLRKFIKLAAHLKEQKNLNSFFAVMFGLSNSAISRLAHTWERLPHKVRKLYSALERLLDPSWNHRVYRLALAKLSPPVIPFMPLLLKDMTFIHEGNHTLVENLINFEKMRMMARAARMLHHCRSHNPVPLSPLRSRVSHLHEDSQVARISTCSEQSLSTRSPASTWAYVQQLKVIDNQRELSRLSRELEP
# Sequence of Glutathione peroxidase 1 (Homo sapiens) (P07203 whole entry, looked up): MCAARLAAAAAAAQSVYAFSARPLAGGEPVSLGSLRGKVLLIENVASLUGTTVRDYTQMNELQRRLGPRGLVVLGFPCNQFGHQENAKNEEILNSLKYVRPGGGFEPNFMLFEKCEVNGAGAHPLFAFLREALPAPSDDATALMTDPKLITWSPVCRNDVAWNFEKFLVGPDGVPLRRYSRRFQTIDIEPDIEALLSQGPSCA
# Sequence of Catechol O-methyltransferase (Homo sapiens) (P21964 whole entry, looked up): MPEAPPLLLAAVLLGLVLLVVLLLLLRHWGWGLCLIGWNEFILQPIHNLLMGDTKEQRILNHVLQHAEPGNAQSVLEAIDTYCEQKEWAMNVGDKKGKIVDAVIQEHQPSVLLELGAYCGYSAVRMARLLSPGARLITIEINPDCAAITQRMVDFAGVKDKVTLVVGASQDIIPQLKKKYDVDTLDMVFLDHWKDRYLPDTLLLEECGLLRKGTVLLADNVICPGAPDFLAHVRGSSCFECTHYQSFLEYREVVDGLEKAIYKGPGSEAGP
# Sequence of Nicotinamide N-methyltransferase (Homo sapiens) (P40261 whole entry, looked up): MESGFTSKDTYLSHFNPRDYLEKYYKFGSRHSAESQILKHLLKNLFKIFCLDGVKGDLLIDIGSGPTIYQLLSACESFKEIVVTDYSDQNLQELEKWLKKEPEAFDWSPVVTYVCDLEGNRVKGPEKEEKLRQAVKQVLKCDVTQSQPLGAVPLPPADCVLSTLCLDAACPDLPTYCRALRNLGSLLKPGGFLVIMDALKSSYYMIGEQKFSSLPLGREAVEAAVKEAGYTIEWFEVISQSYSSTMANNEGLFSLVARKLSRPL
# Sequence of Phenylethanolamine N-methyltransferase (Homo sapiens) (P11086 whole entry, looked up): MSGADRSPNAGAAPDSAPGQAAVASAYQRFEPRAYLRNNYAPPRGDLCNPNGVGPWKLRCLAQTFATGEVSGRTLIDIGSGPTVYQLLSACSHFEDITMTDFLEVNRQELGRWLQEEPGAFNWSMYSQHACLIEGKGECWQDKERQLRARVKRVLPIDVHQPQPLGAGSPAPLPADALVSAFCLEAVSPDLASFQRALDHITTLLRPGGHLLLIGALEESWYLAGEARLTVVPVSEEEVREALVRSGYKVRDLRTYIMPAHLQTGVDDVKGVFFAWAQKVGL
smiles,measurement,setting,value
C[C@H](CS)C(=O)N1CCC[C@H]1C(=O)O,Potency,[1],inactive
same,outcome,[2],inactive
same,Potency,[3],inactive
same,outcome,[4],inactive
Cc1nc2c([nH]1)c(=O)n(C)c(=O)n2Cc1ccco1,Potency,[1],inactive
same,Potency,[5],inactive
CCn1ccnc1CC1COc2ccccc2O1 (stereo not drawn),Potency,[1],inactive
same,outcome,[6],inactive
same,Potency,[7],inactive
same,Potency,[8],inactive
same,Potency,[9],11.1 µM (active)
same,Potency,[5],inactive
same,outcome,[4],inactive
C[n+]1cc2c3c(ccc2c2ccc4cc5c(cc4c21)OCO5)OCO3,Potency,[1],0.411 µM (active)
same,Potency,[5],inactive
same,Potency,[3],inactive
O=C1CC2(CCCC2)CC(=O)N1CCCCN1CCN(c2ncccn2)CC1,Potency,[1],inactive
same,Potency,[5],inactive
same,Potency,[3],inactive
COc1cc2c(cc1OC)-c1cc(=Nc3c(C)cc(C)cc3C)n(C)c(=O)n1CC2,Potency,[1],15 µM (active)
same,Potency,[7],inactive
same,Potency,[9],44.1 µM (active)
same,Potency,[3],inactive
C=CCc1ccccc1OCC(O)CNC(C)C (stereo not drawn),Potency,[1],inactive
same,outcome,[2],inactive
same,Potency,[5],inactive
same,Potency,[3],inactive
same,outcome,[4],inactive
CN(C)CCN(Cc1cccs1)c1ccccn1,Potency,[1],inactive
same,Potency,[5],inactive
same,Potency,[3],inactive
CC1=C(C)C(=O)C(CCCCC#CCCCC#CCO)=C(C)C1=O,Potency,[1],10.6 µM (active)
same,activity,[10],4.09%
same,"activity change, negative = inhibition",[11],4.63%
same,activity,[12],-9.42%
same,activity,[13],5.31%
same,Potency,[5],inactive
same,Potency,[3],inactive
same,outcome,[4],inactive
CC(=O)[C@@]1(O)CC[C@H]2[C@@H]3CCC4=CC(=O)CC[C@]4(C)[C@H]3CC[C@@]21C,Potency,[1],inactive
same,Potency,[5],inactive
same,Potency,[3],inactive
CCOC(=O)c1cnc2c(cnn2CC)c1NN=C(C)C,Potency,[1],inactive
O=C(CCNNC(=O)c1ccncc1)NCc1ccccc1,Potency,[1],inactive
same,Potency,[5],inactive
same,Potency,[3],inactive
O=C(O)CCCCCCCC(=O)O,Potency,[1],inactive
same,Potency,[5],inactive
same,Potency,[3],inactive
CN(C)CCCN1c2ccccc2Sc2ccc(C(F)(F)F)cc21,Potency,[1],18.8 µM (active)
same,outcome,[2],inactive
same,Potency,[5],inactive
same,Potency,[3],inactive
same,outcome,[4],inactive
NC(=O)N1c2ccccc2C=Cc2ccccc21,Potency,[1],inactive
same,Potency,[5],inactive
same,Potency,[3],inactive
same,outcome,[4],inactive
CC(=O)[C@]1(O)Cc2c(O)c3c(c(O)c2[C@@H](O[C@H]2C[C@H](N)[C@H](O)[C@H](C)O2)C1)C(=O)c1ccccc1C3=O,Potency,[1],0.9 nM (active) and 37.2 nM (active)
same,outcome,[6],inactive
same,Potency,[7],63 µM (active) and 70.6 µM (active)
same,Potency,[9],inactive
same,Potency,[5],inactive
same,Potency,[3],inactive
same,outcome,[4],inactive
same,Z-AUC,[14],-0.489 (inactive)
same,Z-AUC,[14]; [15],-0.953
same,Z-AUC,[14]; measured here: PEO4 Z-AUC,-0.26
COc1ccc(CCN(C)CCCC(C#N)(c2cc(OC)c(OC)c(OC)c2)C(C)C)cc1OC (stereo not drawn),Potency,[1],15 µM (active)
same,Potency,[5],inactive
Nc1nc(N)c2nc(-c3ccccc3)c(N)nc2n1,Potency,[1],9.44 µM (active)
same,outcome,[2],inactive
same,Potency,[5],inactive
same,Potency,[3],2.86 µM (active)
same,outcome,[4],inactive
COCCOC(=O)C1=C(C)NC(C)=C(C(=O)OC(C)C)C1c1cccc([N+](=O)[O-])c1 (stereo not drawn),Potency,[1],inactive
same,Potency,[7],inactive
same,Potency,[9],49.4 µM (active)
same,Potency,[5],inactive
COc1cc(C(=O)OCCCN2CCCN(CCCOC(=O)c3cc(OC)c(OC)c(OC)c3)CC2)cc(OC)c1OC,Potency,[1],23.7 µM (active)
same,activity,[10],-6.42%
same,"activity change, negative = inhibition",[11],9.88%
same,activity,[12],-4.53%
same,activity,[13],1.01%
same,Potency,[5],inactive
same,outcome,[4],inactive
C[N+](C)(C)CCCCCCCCCC[N+](C)(C)C,Potency,[1],inactive
same,Potency,[5],inactive
same,Potency,[3],inactive
same,outcome,[4],inactive
Cc1scc2c1N(C(=O)CN1CCN(C)CC1)c1ccccc1NC2=O,Potency,[1],inactive
same,Potency,[5],inactive
same,Potency,[3],inactive
same,outcome,[4],inactive
CCCC(C(=O)OCCN(CC)CC)(c1ccccc1)c1ccccc1,Potency,[1],11.9 µM (active)
same,Potency,[5],inactive
same,Potency,[3],inactive
same,outcome,[4],inactive
CC(C)COCC(CN(Cc1ccccc1)c1ccccc1)N1CCCC1 (stereo not drawn),Potency,[1],4.22 µM (active) and 16.6 µM (active)
same,Potency,[5],inactive
same,Potency,[3],inactive
same,outcome,[4],inactive
same,Z-AUC,[14],1.09 (inactive)
same,Z-AUC,[14]; [15],0.789
same,Z-AUC,[14]; measured here: PEO4 Z-AUC,0.389
CN(C)CCOC(=O)COc1ccc(Cl)cc1,Potency,[1],inactive
same,Potency,[5],inactive
same,Potency,[3],inactive
same,outcome,[4],inactive
C[C@]12CCC(=O)C=C1CC[C@@H]1[C@@H]2C(=O)C[C@@]2(C)[C@H]1CC[C@]2(O)C(=O)CO,Potency,[1],inactive
same,Potency,[5],inactive
same,Potency,[3],inactive
same,outcome,[4],inactive
C[C@]12C=CC(=O)C=C1CC[C@H]1[C@@H]3C[C@@H](O)[C@](O)(C(=O)CO)[C@@]3(C)C[C@H](O)[C@@]12F,Potency,[1],1.68 µM (active)
same,Potency,[5],inactive
same,Potency,[3],inactive
same,outcome,[4],inactive
O=c1[nH]c(=O)n([C@H]2C[C@H](O)[C@@H](CO)O2)cc1Br,Potency,[1],0.75 µM (active)
same,Potency,[5],inactive
same,Potency,[3],inactive
same,outcome,[4],inactive
CNC1(C)C2CCC(C2)C1(C)C (stereo not drawn),Potency,[1],inactive
same,Potency,[5],inactive
same,Potency,[3],inactive
same,outcome,[4],inactive
CCCCCCCC/C=C\CCCCCCCC(=O)NCc1ccc(O)c(OC)c1,Potency,[1],3.35 µM (active)
same,Potency,[5],inactive
same,Potency,[3],inactive
same,outcome,[4],inactive
COCCc1ccc(OCC(O)CNC(C)C)cc1 (stereo not drawn),Potency,[1],inactive
same,Potency,[5],inactive
same,Potency,[3],inactive
same,outcome,[4],inactive
CCCCNc1ccc(C(=O)OCCN(C)C)cc1,Potency,[1],inactive
same,Potency,[5],inactive
same,outcome,[4],inactive
COc1ccc([C@@H]2Sc3ccccc3N(CCN(C)C)C(=O)[C@@H]2OC(C)=O)cc1,Potency,[1],inactive
same,Potency,[5],inactive
same,Potency,[3],inactive
same,outcome,[4],inactive
same,Z-AUC,[14],1.43 (inactive)
same,Z-AUC,[14]; [15],0.963
same,Z-AUC,[14]; measured here: PEO4 Z-AUC,0.74

# — PubChem BioAssay (NCATS)
